Data from PubChem BioAssay (EPA / NIEHS).
The source made the active and inactive calls. Rule for the calls: active = hit-call score of the fitted dose curve at least 0.9, where 1 is the maximum; inactive = score below 0.9.

Test: BSK_LPS_PGE2: BioMAP Diversity Plus: LPS Assay for Prostaglandin E2 (PGE2) Biomarker Activity (AID 2283082)
Conditions: primary human HUVEC with PBMC; actives raise or lower the signal
Protocol: BSK_LPS is a cell-based, multiplexed-readout assay that uses umbilical vein endothelium and peripheral blood mononuclear cells, a human vascular primary cell co-culture, with measurements taken at 24 hours after chemical dosing in a 96-well plate.BSK_LPS_PGE2 is an assay component measured in the BSK_LPS assay. It measures PGE2 antibody related to regulation of gene expression using ELISA technology.Data from the assay component BSK_LPS_PGE2 was analyzed into 1 assay endpoint. This assay endpoint, BSK_LPS_PGE2, was analyzed with bidirectional fitting relative to DMSO as the negative control and baseline of activity. Using a type of binding reporter, gain or loss-of-signal activity can be used to understand changes in the signaling as they relate to the gene PTGER2. Furthermore, this assay endpoint can be referred to as a primary readout, because this assay has produced multiple assay endpoints where this one serves a signaling function. To generalize the intended target to other relatable targets, this assay endpoint is annotated to the gpcr intended target family, where the subfamily is rhodopsin-like receptor.
The levels of cell surface (or secreted, indicated by the prefix "s") biomarker endpoints were measured by ELISA. Overt cytotoxicity to cells in confluent adherent cultures (all systems other than the BT system) was assessed by measuring total protein levels using sulforhodamine B (SRB) staining in parallel cultures at the time of biomarker measurements, indicated as SRB endpoints. For proliferation assays for adherent cell types, individual cell types are cultured at sub-confluence and relative cell numbers quantified by SRB staining at time points optimized for each system (48 h: 3C and CASM3C systems; 72 h: BT and HDF3CGF systems; 96 h: SAg system). SRB was performed by staining cells with 0.1% SRB after fixation with 10% TCA and reading wells at 560 nm.Viability and proliferation of PBMC (T cells) was quantified by Alamar Blue reduction for the SAg and BT systems. For PBMC viability (referred to as PBMC Cytotoxicity within the assay endpoint names), cells were plated (75,000/well in a 96-well plate) and then chemical samples added for 1 h before addition of activators, SEB and TSST-1 (20 ng/mL final concentration each). Cells were incubated for 90 h. Then, Alamar Blue (20 uL/well) (Invitrogen, Cat DAL1100) was added for 6 h, and the plates were read with a fluorescence microplate reader at 546/580 nm (excitation/emission). For PBMC proliferation, cells were plated and activated as above but incubated for only 16 h prior to addition of Alamar Blue. Plates were read after 6 h.

| Compound | outcome | AC50 |
| --- | --- | --- |
| Nc1cnn(-c2ccccc2)c(=O)c1Cl | inactive |  |
| CCN(CC)c1nc(C)cc(OP(=S)(OC)OC)n1 | inactive |  |
| CC(C)=CC1C(C(=O)OCc2coc(Cc3ccccc3)c2)C1(C)C (stereo not given) | inactive |  |
| CC(C)(C)C(=O)C(Oc1ccc(Cl)cc1)n1cncn1 (stereo not given) | inactive |  |
| COc1cc(Cl)c(OC)cc1Cl | inactive |  |
| Cc1cc(C)nc(Nc2ccccc2)n1 | inactive |  |
| COC(=O)c1c(C(F)F)nc(C(F)(F)F)c(C2=NCCS2)c1CC(C)C |  | 12.2 µM (active) |
| CNC(=O)Oc1cccc2ccccc12 |  | 1.63 µM (active) |
| CCOC(=O)C(C)OC(=O)c1cc(Oc2ccc(C(F)(F)F)cc2Cl)ccc1[N+](=O)[O-] (stereo not given) |  | 2.12 µM (active) |
| Nc1c(Cl)c(F)nc(OCC(=O)O)c1Cl | inactive |  |
| N#Cc1c(Cl)cccc1Cl | inactive |  |
| CC(C)Oc1cccc(NC(=O)c2ccccc2C(F)(F)F)c1 | inactive |  |
| COCC(=O)N(c1c(C)cccc1C)C(C)C(=O)OC (stereo not given) | inactive |  |
| CC(C)NC(=O)N1CC(=O)N(c2cc(Cl)cc(Cl)c2)C1=O | inactive |  |
| COC(=O)N(C(=O)N1CO[C@@]2(C(=O)OC)Cc3cc(Cl)ccc3C2=N1)c1ccc(OC(F)(F)F)cc1 | inactive |  |
| CO/N=C(/C1=NOCCO1)c1ccccc1Oc1ncnc(Oc2ccccc2Cl)c1F | inactive |  |
| CCSC(=O)N1CCCCCC1 | inactive |  |
| COP(=S)(OC)SCn1nnc2ccccc2c1=O |  | 13.8 µM (active) |
| COCC(C)N(C(=O)CCl)c1c(C)csc1C (stereo not given) | inactive |  |
| CCOc1nc(C(Cl)(Cl)Cl)ns1 | inactive |  |

| Compound | outcome | AC50 |
| --- | --- | --- |
| C=C(C)CN(CC)c1c([N+](=O)[O-])cc(C(F)(F)F)cc1[N+](=O)[O-] | inactive |  |
| COP(=S)(OC)Oc1ccc([N+](=O)[O-])c(C)c1 | inactive |  |
| CCCC(=NOCC)C1=C(O)CC(CC(C)SCC)CC1=O (stereo not given) | inactive |  |
| CCC(C)n1c(=O)[nH]c(C)c(Br)c1=O (stereo not given) | inactive |  |
| C=CCOC(=O)C(C)(C)OC(=O)c1cc(-n2c(=O)cc(C(F)(F)F)n(C)c2=O)ccc1Cl | inactive |  |
| O=c1n(Cl)c(=O)n(Cl)c(=O)n1Cl | inactive |  |
| CC1(C)CCC(=Cc2ccc(Cl)cc2)C1(O)Cn1cncn1 (stereo not given) | inactive |  |
| CCCCC(C#N)(Cn1cncn1)c1ccc(Cl)cc1 (stereo not given) |  | 12 µM (active) |
| Cc1ccc(N=CN(C)C=Nc2ccc(C)cc2C)c(C)c1 |  | 11.6 µM (active) |
| O=C(Nc1ccccc1-c1ccc(Cl)cc1)c1cccnc1Cl | inactive |  |
| Cc1cnc(C2=NC(C)(C(C)C)C(=O)N2)c(C(=O)O)c1 (stereo not given) | inactive |  |
| Cn1c(-c2ccccc2)cc(-c2ccccc2)[n+]1C | inactive |  |
| COc1cc(OC)nc(NC(=O)NS(=O)(=O)c2ncccc2OCC(F)(F)F)n1 | inactive |  |
| CCNC(=O)NC(=O)C(C#N)=NOC | inactive |  |
| CCNP(=S)(OC)O/C(C)=C/C(=O)OC(C)C (stereo not given) | inactive |  |
| CS(=O)(=O)c1ccc(C(=O)C2C(=O)CCCC2=O)c([N+](=O)[O-])c1 | inactive |  |
| CCOc1cc(C(C)(C)C)ccc1C1COC(c2c(F)cccc2F)=N1 (stereo not given) |  | 32.1 µM (active) |
| CC(C)Nc1nc(Cl)nc(NC(C)C)n1 | inactive |  |
| COC(=O)NS(=O)(=O)c1ccc(N)cc1 | inactive |  |
| CC(C)C1(C)N=C(c2ncccc2C(=O)O)NC1=O (stereo not given) | inactive |  |
